Measured values reported in article PMC7862700, “An all-to-all approach to the identification of sequence-specific readers for epigenetic DNA modifications on cytosine”.

Legend:
Assay in all cases: DAPPL (digital affinity profiling via proximity ligation, sequencing); 10 mM Tris-HCl pH 7.5, 50 mM NaCl, 1 mM DTT, 4% glycerol, room temperature, 30 min; GST-TFs on glutathione beads, 16-mer random dsDNA library, 0.1% formaldehyde crosslink after washing; high values mean tight binding
[1] = molecular target: T1, FEV (Homo sapiens, UniProt Q99581 1-238); conditions: protein: recombinant; tags: N-terminal GST; dsDNA, one strand shown
T1 sequence: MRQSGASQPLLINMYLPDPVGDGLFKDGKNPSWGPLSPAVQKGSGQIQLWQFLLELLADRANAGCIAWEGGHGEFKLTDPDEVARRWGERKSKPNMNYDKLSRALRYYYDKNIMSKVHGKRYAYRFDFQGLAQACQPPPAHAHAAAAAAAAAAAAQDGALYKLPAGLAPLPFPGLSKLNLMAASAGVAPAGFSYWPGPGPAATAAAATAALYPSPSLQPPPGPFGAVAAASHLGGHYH
How it was run: (§1)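 Yeast served to express human transcription factors as GST fusions, which were then captured on glutathione beads and labelled with DNA barcodes. Pooled with a tag-only sample, they were incubated with 200 nmole of a 16-mer random double-stranded DNA library for 30 min at room temperature in Tris/NaCl/DTT/glycerol buffer, washed, crosslinked with 0.1% formaldehyde, ligated by proximity, amplified by PCR and sequenced. Dividing each hexamer's read frequency for a factor by its frequency for the tag-only sample gives the binding signal.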

[2] = molecular target: ETV5 (Homo sapiens, UniProt P41161 1-510); conditions: protein: recombinant; tags: N-terminal GST; dsDNA, one strand shown
How it was run: as §1

[3] = molecular target: HSF1 (Homo sapiens, UniProt Q00613 1-529); conditions: protein: recombinant; tags: N-terminal GST; chain copies: 3; dsDNA, one strand shown
How it was run: as §1

[4] = molecular target: T2, SPIC (Homo sapiens, UniProt Q8N5J4 1-248); conditions: protein: recombinant; tags: N-terminal GST; dsDNA, one strand shown
T2 sequence: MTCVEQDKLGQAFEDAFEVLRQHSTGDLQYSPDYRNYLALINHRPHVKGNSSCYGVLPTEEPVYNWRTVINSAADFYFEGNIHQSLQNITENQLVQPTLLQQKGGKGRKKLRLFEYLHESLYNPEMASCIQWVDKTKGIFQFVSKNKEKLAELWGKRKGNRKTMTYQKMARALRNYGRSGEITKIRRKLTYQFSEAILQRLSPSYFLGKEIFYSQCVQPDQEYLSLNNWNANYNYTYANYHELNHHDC
How it was run: as §1

[5] = molecular target: ELF4 (Homo sapiens, UniProt Q99607 1-663); conditions: protein: recombinant; tags: N-terminal GST; dsDNA, one strand shown
How it was run: as §1

[6] = molecular target: T3, ELK4 (Homo sapiens, UniProt P28324-2 1-405); conditions: protein: recombinant; tags: N-terminal GST; dsDNA, one strand shown
T3 sequence: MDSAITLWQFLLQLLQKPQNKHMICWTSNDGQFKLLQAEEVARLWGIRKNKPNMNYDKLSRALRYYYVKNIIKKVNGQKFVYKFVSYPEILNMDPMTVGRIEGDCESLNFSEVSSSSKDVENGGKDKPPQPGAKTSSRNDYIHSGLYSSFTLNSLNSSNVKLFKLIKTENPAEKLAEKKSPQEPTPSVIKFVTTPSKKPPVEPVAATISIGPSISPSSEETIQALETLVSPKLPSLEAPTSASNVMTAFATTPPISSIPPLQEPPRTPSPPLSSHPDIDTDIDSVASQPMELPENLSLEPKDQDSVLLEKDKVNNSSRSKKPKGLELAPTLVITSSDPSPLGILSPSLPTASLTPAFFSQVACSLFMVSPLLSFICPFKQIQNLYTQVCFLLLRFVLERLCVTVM
How it was run: as §1

[7] = molecular target: T4, ETV2 (Homo sapiens, UniProt O00321 1-342); conditions: protein: recombinant; tags: N-terminal GST; dsDNA, one strand shown
T4 sequence: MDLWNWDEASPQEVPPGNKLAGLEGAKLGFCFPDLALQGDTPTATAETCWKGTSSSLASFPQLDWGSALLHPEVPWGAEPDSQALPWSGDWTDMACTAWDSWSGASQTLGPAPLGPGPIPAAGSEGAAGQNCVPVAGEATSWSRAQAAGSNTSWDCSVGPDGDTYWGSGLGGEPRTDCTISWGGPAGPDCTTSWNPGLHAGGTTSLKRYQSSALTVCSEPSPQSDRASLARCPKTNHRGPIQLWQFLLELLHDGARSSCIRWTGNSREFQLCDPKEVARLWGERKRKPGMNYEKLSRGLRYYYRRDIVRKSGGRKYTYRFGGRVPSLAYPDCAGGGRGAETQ
How it was run: as §1

[8] = molecular target: T5, ELF3 (Homo sapiens, UniProt P78545 1-371); conditions: protein: recombinant; tags: N-terminal GST; dsDNA, one strand shown
T5 sequence: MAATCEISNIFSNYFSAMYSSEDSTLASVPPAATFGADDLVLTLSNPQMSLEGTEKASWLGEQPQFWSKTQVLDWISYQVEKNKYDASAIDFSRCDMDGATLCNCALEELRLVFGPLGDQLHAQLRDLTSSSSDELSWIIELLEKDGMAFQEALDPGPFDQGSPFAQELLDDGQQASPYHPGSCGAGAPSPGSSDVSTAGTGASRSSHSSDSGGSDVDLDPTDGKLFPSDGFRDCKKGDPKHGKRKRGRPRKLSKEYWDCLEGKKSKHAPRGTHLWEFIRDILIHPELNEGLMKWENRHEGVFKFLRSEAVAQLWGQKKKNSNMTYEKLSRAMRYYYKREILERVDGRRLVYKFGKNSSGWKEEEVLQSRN
How it was run: as §1

[9] = molecular target: CRX (Homo sapiens, UniProt O43186 1-299); conditions: protein: recombinant; tags: N-terminal GST; dsDNA, one strand shown
How it was run: as §1

[10] = molecular target: ETV1 (Homo sapiens, UniProt P50549 1-477); conditions: protein: recombinant; tags: N-terminal GST; dsDNA, one strand shown
How it was run: as §1

CRX, sequence (O43186 whole entry): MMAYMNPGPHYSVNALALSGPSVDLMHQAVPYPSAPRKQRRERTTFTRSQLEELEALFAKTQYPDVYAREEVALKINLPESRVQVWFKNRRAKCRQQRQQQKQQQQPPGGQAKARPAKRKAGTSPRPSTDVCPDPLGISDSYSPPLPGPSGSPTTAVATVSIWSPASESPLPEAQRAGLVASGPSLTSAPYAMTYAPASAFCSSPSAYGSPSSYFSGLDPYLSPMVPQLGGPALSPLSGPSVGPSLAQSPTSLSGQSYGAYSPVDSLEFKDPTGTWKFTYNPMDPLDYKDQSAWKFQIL
ELF4, sequence (Q99607 whole entry): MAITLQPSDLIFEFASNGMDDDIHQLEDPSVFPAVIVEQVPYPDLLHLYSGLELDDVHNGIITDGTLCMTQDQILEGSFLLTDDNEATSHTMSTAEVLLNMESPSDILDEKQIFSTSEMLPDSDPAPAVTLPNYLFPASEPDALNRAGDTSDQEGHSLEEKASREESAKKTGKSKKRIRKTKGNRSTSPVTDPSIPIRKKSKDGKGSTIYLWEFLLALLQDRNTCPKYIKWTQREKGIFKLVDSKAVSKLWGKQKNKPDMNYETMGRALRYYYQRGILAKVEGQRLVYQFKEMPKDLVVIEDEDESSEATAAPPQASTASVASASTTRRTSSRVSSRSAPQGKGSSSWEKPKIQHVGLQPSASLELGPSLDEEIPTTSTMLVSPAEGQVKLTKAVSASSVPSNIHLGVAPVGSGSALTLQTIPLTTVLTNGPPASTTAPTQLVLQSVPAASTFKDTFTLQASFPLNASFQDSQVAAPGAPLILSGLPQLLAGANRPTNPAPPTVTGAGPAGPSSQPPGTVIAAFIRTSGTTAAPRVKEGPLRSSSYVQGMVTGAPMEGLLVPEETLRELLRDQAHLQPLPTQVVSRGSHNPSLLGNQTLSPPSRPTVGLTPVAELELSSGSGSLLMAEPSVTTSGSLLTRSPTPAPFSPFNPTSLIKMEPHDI
ETV5, sequence (P41161 whole entry): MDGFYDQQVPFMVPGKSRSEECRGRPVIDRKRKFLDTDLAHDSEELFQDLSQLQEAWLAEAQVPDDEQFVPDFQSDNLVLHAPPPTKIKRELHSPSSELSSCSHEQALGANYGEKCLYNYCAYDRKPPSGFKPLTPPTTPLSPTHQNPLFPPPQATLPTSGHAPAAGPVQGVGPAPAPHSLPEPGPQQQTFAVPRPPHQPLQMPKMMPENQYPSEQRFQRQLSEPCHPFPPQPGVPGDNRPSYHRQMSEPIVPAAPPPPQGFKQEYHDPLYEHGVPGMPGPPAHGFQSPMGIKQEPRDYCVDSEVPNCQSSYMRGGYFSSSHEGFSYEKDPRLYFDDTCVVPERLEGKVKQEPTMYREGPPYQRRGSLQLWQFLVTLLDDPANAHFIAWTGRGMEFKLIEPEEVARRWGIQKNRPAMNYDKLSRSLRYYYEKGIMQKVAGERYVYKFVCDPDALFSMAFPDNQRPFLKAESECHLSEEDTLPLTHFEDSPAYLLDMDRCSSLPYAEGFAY
HSF1, sequence (Q00613 whole entry): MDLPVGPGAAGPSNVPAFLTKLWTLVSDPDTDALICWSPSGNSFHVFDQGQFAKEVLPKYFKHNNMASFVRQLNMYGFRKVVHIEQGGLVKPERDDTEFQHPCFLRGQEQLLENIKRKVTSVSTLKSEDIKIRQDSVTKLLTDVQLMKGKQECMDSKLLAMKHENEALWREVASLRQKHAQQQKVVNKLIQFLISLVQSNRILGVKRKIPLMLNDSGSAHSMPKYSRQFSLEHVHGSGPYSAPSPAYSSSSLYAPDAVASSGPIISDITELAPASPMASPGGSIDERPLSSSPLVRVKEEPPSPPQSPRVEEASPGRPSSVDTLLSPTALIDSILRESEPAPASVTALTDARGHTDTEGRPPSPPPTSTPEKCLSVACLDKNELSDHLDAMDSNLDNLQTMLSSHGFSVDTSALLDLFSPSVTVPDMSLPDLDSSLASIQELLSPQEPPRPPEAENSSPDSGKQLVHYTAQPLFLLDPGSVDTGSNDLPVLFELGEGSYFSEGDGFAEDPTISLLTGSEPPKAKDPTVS
ETV1, sequence (P50549 whole entry): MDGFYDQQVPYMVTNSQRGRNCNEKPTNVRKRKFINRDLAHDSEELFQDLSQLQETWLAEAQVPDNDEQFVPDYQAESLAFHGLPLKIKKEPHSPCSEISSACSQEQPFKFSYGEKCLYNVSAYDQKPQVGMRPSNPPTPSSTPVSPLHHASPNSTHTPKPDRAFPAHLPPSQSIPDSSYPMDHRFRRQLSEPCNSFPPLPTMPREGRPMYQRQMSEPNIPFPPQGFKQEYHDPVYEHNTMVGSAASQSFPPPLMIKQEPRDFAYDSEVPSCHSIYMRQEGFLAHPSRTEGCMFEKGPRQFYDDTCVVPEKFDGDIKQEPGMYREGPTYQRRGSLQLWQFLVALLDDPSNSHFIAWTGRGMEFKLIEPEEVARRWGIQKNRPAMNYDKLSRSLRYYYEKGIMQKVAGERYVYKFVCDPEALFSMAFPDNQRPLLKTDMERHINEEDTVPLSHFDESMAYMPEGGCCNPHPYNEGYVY

Question: For AAACCA, which binding signal [1] is on record?
Answer: 1.22 fold enrichment (6-mer frequency, TF over GST control)

Question: What about the binding signal [2] of the same sequence?
Answer: 1.15 fold enrichment (6-mer frequency, TF over GST control)

Question: What about the binding signal [3] of the same sequence?
Answer: 1.09 fold enrichment (6-mer frequency, TF over GST control)

Question: What about the binding signal [4] of the same sequence?
Answer: 1.16 fold enrichment (6-mer frequency, TF over GST control)

Question: What about the binding signal [5] of the same sequence?
Answer: 1.2 fold enrichment (6-mer frequency, TF over GST control)

Question: And the binding signal [6]?
Answer: 1.26 fold enrichment (6-mer frequency, TF over GST control)

Question: And the binding signal [7]?
Answer: 1.14 fold enrichment (6-mer frequency, TF over GST control)

Question: What about the binding signal [8] of the same sequence?
Answer: 1.17 fold enrichment (6-mer frequency, TF over GST control)

Question: And the binding signal [9]?
Answer: 1.14 fold enrichment (6-mer frequency, TF over GST control)

Question: What about the binding signal [10] of the same sequence?
Answer: 1.09 fold enrichment (6-mer frequency, TF over GST control)
